Screening results (PubChem)
NS1 function inh: influenza NS1 inhibition | Potency, µM (doses to about 46.1 µM), without a hit: top-dose activity, positive = more growth | hit rate 0.4% among 270,000 | AID 2326; calls by dose curve; note: potency is the fitted concentration of half-maximal effect; actives are rising curves; nearly all actives have a fitted effect of over 50% in size
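Compounds were scored for reversing the slow growth caused by influenza A NS1 in S. cerevisiae, measured by optical density at 600 nm. Assay medium contained 2% galactose at pH 6.0; NS1-free yeast of the same strain were the positive control.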
Pf growth 48h: P. falciparum growth inhibition at 48 hours (one generation) | P. falciparum luciferase growth in erythrocytes, 48 h | Potency, µM (highest dose often 28.7 µM), without a hit: at the highest dose activity change, negative = inhibition, hits mostly inhibitors | hit rate 5.9% among 310,000 | AID 504832; note: potency is the fitted concentration of half-maximal effect; % is set by controls: 0 for no effect and ±100 for the full control effect
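Compounds are pin-transferred into medium, infected erythrocytes (2% hematocrit, 0.1% parasitemia final) are added, and plates sit one parasite generation at 37 C in 5% CO2. Detection reagent is then added and luminescence measured.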
Cycloheximide cs: affects cycloheximide protein synthesis inhibition readout, counter-screen | hit rate 12% among 300,000 | cell reporter, cycloheximide protein synthesis inhibition counterscreen | max response, %; in the data active = max response mostly above about 13%, no sharp cut-off; inactive = mostly below about 14%; note: read at 38.3 µM for the half of the compounds with a filed dose; 0% is about no effect
Shiga inhibitor: Shiga toxin inhibition; Vero cells, Shiga toxin protein synthesis inhibition reporter; inhibition, % at 38.7 µM; hit rate 9.2% among 290,000; AID 2315; in the data active = inhibition mostly above about 28%, no sharp cut-off; inactive = mostly below about 43%; note: 0% is about no effect
Pf growth 96h: P. falciparum growth inhibition at 96 hour, primary screen for plastid delayed-death inhibitors | Potency, µM (top dose mostly 28.7 µM), for inactives: top-dose activity change, negative = inhibition, usual class: inhibitors | hit rate 6.9% among 320,000 | AID 504834 | P. falciparum luciferase reporter growth, 96 h; note: potency is the fitted concentration of half-maximal effect; % is set by controls: 0 for no effect and ±100 for the full control effect
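Infected RBCs, 2% Hct / 0.05% parasitemia final; luciferase-reporter P. falciparum; cpd 96 h, 37 C, 5% CO2; luciferase detection reagent; luminescence.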
* marks the source's active call; other numbers are inactive results; ? = inconclusive; . = no result shown; + = active, no number; ! = a repeat was not active; [ ] = remark or other dose. The list is not random: actives were taken first. Their share in the collection is about 21%. Unless noted, calls come from the whole dose curve; as a rule, active = well fitted inhibition curve with a large enough effect; inconclusive = small, poorly fitted or top-dose-only effect, or another doubt; inactive = no such curve, though single readings can be large or run the other way.

SMILES | NS1 function inh | Pf growth 48h | Cycloheximide cs | Shiga inhibitor | Pf growth 96h
Cc1ccc(NC(=O)C(=O)NCC2CCCO2)cc1C (centres undefined) | -6% | 107% | 31* | 100* | 7%
O=C(CN1CCN(c2ccc([N+](=O)[O-])cc2)CC1)Nc1ccccn1 | 13% | -19% | -2 | -4 | -21%
CN(CC(=O)Nc1ccc(Cl)c(C(F)(F)F)c1)C(=O)c1ccc2c(c1)NC(=O)CS2 | . | -17% | . | . | 43%
COC(=O)c1ccccc1-c1cn(C)c2ccccc2c1=O | -1% | . | -2 | -2 | -27%
CCc1c(O)c2c(c(O)c1C(C)=O)C(=O)c1c(cc(O)c(C(=O)O)c1C(=O)O)C2=O | 5% | . | . | . | .
OCc1cn(Cc2ccc(O)c3ncccc23)cn1 | . | 5.2µM* | . | . | 6.6µM*
O=C(CNS(=O)(=O)c1ccccc1)OCC(=O)c1c[nH]c2ccccc12 | . | 8.3µM* | . | . | 4.1µM*
Cc1cc([N+](=O)[O-])nn1CCCC(=O)Nc1c(C)n(C)n(-c2ccccc2)c1=O | . | 24% | 6 | 10 | 10%
Fc1ccccc1NC(=S)NCCc1cccc(Cl)c1 | -33% | -16% | 40* | 78* | ?
Cc1csc(=NC(=O)c2ccccc2)n1Cc1ccco1 | -14% | 0% | 11 | 28 | 26%
Cc1ccccc1-c1nc(CN2CCC(C(=O)NCc3cccs3)CC2)c(C)o1 | -4% | . | -2 | -6 | -14%
N#Cc1c2c(c(NCCOCCO)n3c1nc1ccccc13)CCCC2 | . | ? | 5 | -25 | -16%
CCOc1cc(/C=C(\C#N)C(=O)Nc2cccc(C(=O)O)c2)ccc1OCc1ccccc1Cl | 8% | 8% | 10 | 16 | 2%
CC(C)(C)NC(=O)NC(=O)CN1C(=O)NC(c2ccccc2)(c2ccccc2)C1=O | ? | ? | -4 | -9 | ?
CCOC(N)=O | . | 4% | . | . | 5%
O=C(CCN1C(=O)S/C(=C\c2cccs2)C1=O)NC1=NCCS1 | 1% | 0% | 17* | 32 | -23%
Cc1ccc2c(ccc(=S)n2C)c1 | 1% | 42% | 10 | 11 | ?
O=C(OCCOCCO)c1ccccc1Nc1cccc(C(F)(F)F)c1 | . | 5%[12.8 µM] | . | . | 1%[12.8 µM]
CCN(CC)C(=O)CCNS(=O)(=O)c1ccc(C)cc1 | 6% | 4% | 7 | -3 | 0%
COc1ccc(-c2noc(CNC(=O)c3ccc4c(c3)OCO4)n2)cc1OC | -4% | 10% | -4 | 19 | 5%
CC(Oc1ccc2c(-c3ccccc3)cc(=O)oc2c1)C(=O)NCC1CCC(C(=O)O)CC1 (centres undefined) | 4% | 5.2µM*! | -4 | 12 | 3.3µM*
CC(=O)Nc1ccc(OC(=O)c2cccnc2)cc1 | -4% | ? | -1 | -12 | 1.2µM*
Nc1ccccc1C(=O)N=Nc1[nH]c(N)c2ccccc12 | 11% | 105% | 44* | 16* | ?
CC1CC(C)(C)CC2(C1)NC(=O)N(CC(=O)NC1CCCc3ccccc31)C2=O (centres undefined) | 25% | -22% | 0 | 17 | ?
CCC(=O)Nc1cccc(-c2ccc(N3CCC(C)CC3)nn2)c1 | 3% | 40% | 45* | 64* | 14%
SMILES | NS1 function inh | Pf growth 48h | Cycloheximide cs | Shiga inhibitor | Pf growth 96h
Nc1c(C(=O)Nc2ccc3c(c2)OCCO3)nnn1CCc1ccccc1 | -10% | . | 20* | 56* | -23%
CC(C)(C)OC(=O)CNC(=O)c1nc[nH]c1C(=O)NCc1ccc(CNC(=O)OC(C)(C)C)cc1 | 1% | ? | -2 | -2 | 81%
COc1ccc(C(=O)CCC(=O)N2CCN(c3ccccc3)CC2)cc1 | 3% | -8% | -1 | 0 | 23%
CC(C)C[C@H](NC(=O)c1nc[nH]c1C(=O)NCc1ccccc1)C(=O)OCc1ccccc1 | ? | ? | -2 | -13 | -25%
CC1CCCN(CC(=O)Nc2ccc(S(=O)(=O)N3CCCCC3)cc2)C1 (centres undefined) | 15% | ? | -2 | -5 | 9.3µM*
COc1ccc(NC(=O)Cc2nnc(SCC(=O)c3ccc(F)cc3)n2C)cc1 | -12% | -6% | -5 | 30 | 8%
